# Assay results reported in ChEMBL document CHEMBL4808148, “HDAC6 screening dataset using tau-based substrate in an enzymatic assay yields selective inhibitors and activators” (2021).
# About 390 (7%) of roughly 5,600 compounds showed an effect of 50% or more. For the sample, strong results were picked, then their nearest neighbours and some compounds at random. Starred links: 1 amine or outer side, 2 acyl side, 3 side chain; linkers in the order of their positions; H or OH if unused. Positions of bridges follow the written chain, without caps; N, C: chain ends. Non-standard residues stand in square brackets, D forms with d. Residues, ends and D or L forms follow the SMILES beside them. *: point of attachment. pTerphenylCO(4''-OnC5H11) = CCCCCOc1ccc(-c2ccc(-c3ccc(C(=O)*)cc3)cc2)cc1; Orn(4R-OH,5R-OH) = O=C([C@H](C[C@@H](O)[C@@H](O)N[*:3])N[*:1])[*:2]; hTyr(3S-OH,4S-OH) = N[C@H](C(=O)O)[C@H](O)[C@@H](O)c1ccc(O)cc1; Pro(3S-OH,4S-Me) = C[C@H]1CN[C@H](C(=O)O)[C@H]1O; Hyp = O=C(O)[C@@H]1C[C@@H](O)CN1
# Molecular target: T1, Protein deacetylase HDAC6 (Homo sapiens) (UniProt Q9UBN7)
# T1 sequence (whole entry): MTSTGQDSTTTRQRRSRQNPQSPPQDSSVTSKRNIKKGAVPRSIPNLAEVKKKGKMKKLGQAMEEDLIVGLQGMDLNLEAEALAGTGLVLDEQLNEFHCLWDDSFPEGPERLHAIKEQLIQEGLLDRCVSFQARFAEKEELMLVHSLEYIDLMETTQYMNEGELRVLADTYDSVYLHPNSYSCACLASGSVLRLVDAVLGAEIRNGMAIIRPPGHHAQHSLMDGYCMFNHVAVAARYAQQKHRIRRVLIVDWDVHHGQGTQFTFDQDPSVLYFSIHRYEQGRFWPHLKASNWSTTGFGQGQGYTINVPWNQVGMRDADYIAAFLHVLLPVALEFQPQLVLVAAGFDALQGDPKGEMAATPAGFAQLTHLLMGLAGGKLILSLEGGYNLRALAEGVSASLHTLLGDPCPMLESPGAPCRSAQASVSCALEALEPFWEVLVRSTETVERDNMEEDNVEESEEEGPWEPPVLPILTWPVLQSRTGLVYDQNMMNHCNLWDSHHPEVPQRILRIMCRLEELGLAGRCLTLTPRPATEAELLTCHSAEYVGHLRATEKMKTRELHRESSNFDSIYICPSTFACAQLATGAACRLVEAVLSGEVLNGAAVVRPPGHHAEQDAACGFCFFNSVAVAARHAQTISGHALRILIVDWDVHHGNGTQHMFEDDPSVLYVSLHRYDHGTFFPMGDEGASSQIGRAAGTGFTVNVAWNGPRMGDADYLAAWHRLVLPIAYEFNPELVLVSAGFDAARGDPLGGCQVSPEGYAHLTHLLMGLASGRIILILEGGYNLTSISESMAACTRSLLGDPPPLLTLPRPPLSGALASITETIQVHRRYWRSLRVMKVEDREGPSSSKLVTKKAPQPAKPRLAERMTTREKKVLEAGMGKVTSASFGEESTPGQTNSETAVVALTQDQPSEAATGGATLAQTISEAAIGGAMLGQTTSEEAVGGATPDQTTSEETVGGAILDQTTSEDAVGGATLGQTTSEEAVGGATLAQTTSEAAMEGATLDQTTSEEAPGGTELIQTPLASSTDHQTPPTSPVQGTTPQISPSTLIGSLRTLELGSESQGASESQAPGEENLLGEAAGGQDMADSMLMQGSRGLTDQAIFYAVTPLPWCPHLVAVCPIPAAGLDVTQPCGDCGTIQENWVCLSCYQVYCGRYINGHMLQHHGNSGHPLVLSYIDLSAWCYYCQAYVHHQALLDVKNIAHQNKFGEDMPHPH
# Details: at 10 µM
row,SMILES,inhibition [%]
1,CC(=O)NS(=O)(=O)c1ccc(NC(=O)c2ccccc2C(=O)O)cc1,-8.72
2,O=C(O)c1ccccc1C(=O)Nc1ccc(-c2ccccc2)cc1,68
3,CN1c2c(oc(=O)n(-c3ccccn3)c2=O)-c2ccccc2S1(=O)=O,16.6
4,CS(=O)(=O)c1ccc(-c2cn3ccccc3n2)cc1,99.6
5,CCOC(=O)c1ccccc1OC(N)=O,7.12
6,Cc1cc(NC(=O)C(c2ccccc2)N2CCCc3ccccc32)no1 (centres undefined),6.26
7,"CCCCCOc1ccc(-c2ccc(-c3ccc(C(=O)N[C@H]4C[C@@H](O)[C@@H](O)NC(=O)[C@@H]5[C@@H](O)[C@@H](C)CN5C(=O)[C@H]([C@@H](C)O)NC(=O)[C@H]([C@H](O)[C@@H](O)c5ccc(O)cc5)NC(=O)[C@@H]5C[C@@H](O)CN5C(=O)[C@H]([C@@H](C)O)NC4=O)cc3)cc2)cc1 ({pTerphenylCO(4''-OnC5H11)}-[Orn(4R-OH,5R-OH)]T[Hyp][hTyr(3S-OH,4S-OH)]T[Pro(3S-OH,4S-Me)]; lactam 1-C)",16.9
8,O=C1C2CC3CC1CC(O)(C3)C2,26.7
9,CN(C)CCCSc1ccccc1NC(=O)/C=C/c1ccccc1,97.2
10,CC(=O)O[C@@H]1CC[C@@]2(C)[C@@H](CC[C@]3(C)[C@@H]2C(=O)C=C2[C@@H]4[C@@H](C)[C@H](C)CC[C@]4(C)CC[C@]23C)[C@@]1(C)C(=O)O,-8.47
11,FCc1ccc(OCCOc2ccc(Cl)cc2Cl)c(Cl)n1,61.7
12,Cc1cc(Nc2cc(C)c(C#N)c(N[C@@H](C)CCCC(C)(C)O)n2)n[nH]1,27.9
13,CS(=O)(=O)c1ccc(-c2cnc(N)c(C(=O)Nc3ccccc3)n2)cc1,6.2
14,C[C@H](N)C(=O)N[C@@H](CCC(N)=O)C(=O)O (H-Ala-Gln-OH),-3.39
15,Cc1nc(-c2cccnc2)sc1C(=O)Nc1ccccc1-c1cn2c(CN3CCOCC3)csc2n1,11.9
16,Cc1oc(=O)oc1COC(=O)C1=C([C@H]2CCCO2)S[C@@H]2[C@@H]([C@@H](C)O)C(=O)N12,31.1
17,COc1cc(-c2ccc(/N=N/c3ccc4c(S(=O)(=O)O)cc(S(=O)(=O)O)c(N)c4c3O)c(OC)c2)ccc1/N=N/c1ccc2c(S(=O)(=O)O)cc(S(=O)(=O)O)c(N)c2c1O,69.8
18,O=C(O[C@@H]1Cc2c(O)cc(O)cc2O[C@@H]1c1cc(O)c(O)c(O)c1)c1cc(O)c(O)c(O)c1,11.9
19,CCOc1c2c(c(OCC)c3ccccc13)C(=O)N(c1ccc(CC(=O)NS(=O)(=O)c3ccccc3)cc1)C2,3.49
20,O=C1NC(=O)/C(=C\c2ccc(-c3ccc(F)cc3)o2)S1,60.3
21,O=C1C[C@@H](c2ccc(O)cc2)Oc2cc(O)cc(O)c21,73.8
22,O=C(Oc1ccccc1)c1ccccc1O,77.2
23,Cc1cccc2c1CC[C@H](CN1CCC(c3c(Cl)cccc3Cl)CC1)C[C@@H]2O,-4.44
24,O=C(OCCO)c1ccccc1O,5.24
25,O=C(CNC(=O)c1ccc(Cl)cc1)NO,42.6

row,SMILES,inhibition [%]
1,Cc1ccc(-n2nc(C(C)(C)C)cc2NC(=O)NCc2cc(F)ccc2Oc2ccc3c(cnn3CCO)c2)cc1,30.6
2,CN1C(=O)N(c2ccc(C#N)c(C(F)(F)F)c2)C(=O)[C@]1(CO)c1ccccc1,40.5
3,COc1cc(O)c(C(=O)c2ccccc2)cc1S(=O)(=O)O,-4.32
4,OC(CNc1ccccc1)Cn1c2ccc(Br)cc2c2cc(Br)ccc21 (centres undefined),-9.16
5,COc1cc2c(Oc3ccc4[nH]c(C)cc4c3F)ccnc2cc1OCC1(N)CC1,54.9
6,NS(=O)(=O)c1ccc2c(c1)C1C=CCC1C(c1ccc(Br)cc1)N2 (centres undefined),8.71
7,O=C1C2CC=CCC2C(=O)N1SC(Cl)(Cl)Cl (centres undefined),59.5
8,O=C(O)c1ccccc1S,17.6
9,CCc1noc(C)c1-c1[nH]c2ccccc2c1C(O)CN(C)C (centres undefined),3.93
10,[O-][n+]1ccccc1S,22.8
11,Cc1ccc(C23CNCC2C3)cc1 (centres undefined),-3.02
12,Cc1ccnc2c1CCCC2C(N)=S (centres undefined),-0.81
13,CN(C)c1ccc(C(=O)NCCCCCCC(=O)NO)cc1,102
14,CC(CN(C)C)CN1c2ccccc2Sc2ccc(C#N)cc21 (centres undefined),7.25
15,CN(C)[C@@H]1CCc2[nH]c3ccc(NC(=O)c4ccc(F)cc4)cc3c2C1,6.78
16,COc1ccc(N2CCOCC2)c2sc(NC(=O)N3CCC(C)(O)CC3)nc12,2.18
17,COc1cc(O)cc([C@@H]2CC(=O)c3c(O)cc(O[C@@H]4O[C@H](CO)[C@@H](O)[C@H](O)[C@H]4O[C@@H]4O[C@@H](C)[C@H](O)[C@@H](O)[C@H]4O)cc3O2)c1,5.67
18,Cc1cc2c(F)c(Oc3ncnn4cc(OC[C@@H](C)OC(=O)[C@H](C)N)c(C)c34)ccc2[nH]1,48.1
19,CC(=O)[C@]1(N)Cc2c(O)c3c(c(O)c2[C@@H](O[C@H]2C[C@H](O)[C@H](O)CO2)C1)C(=O)c1ccccc1C3=O,18.4
20,CCN(CC)CCOc1ccccc1C(=O)CCc1ccccc1,2.33
21,COc1cc(C(=O)NCCCCCC(=O)O)cc(OC)c1OC,0.73
22,O=C1c2ccccc2CCC1CNCCc1ccc(O)cc1 (centres undefined),4.32
23,O=[N+]([O-])c1ccc(Cl)c([N+](=O)[O-])c1,15.2
24,Cc1cc(-c2cc(OC(=O)c3ccccc3)ccc2Cl)cc2nnc(Nc3ccc(OCCN4CCCC4)cc3)nc12,-4.96
